Reference: PubChem BioAssay (NCI)
About 83,000 compounds went through this panel and 20% of them were active in at least one assay; those are over-represented in the sample as a whole.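 96-well plates, one dose, 48 hours. Percent growth reported; active if below 10.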 Activity calls are given as the source filed them.

tested on: SNB-75 CNS; assay: NCI-60 one-dose screen, 48 h (100 = growth as untreated, 0 = no growth, -100 = all killed); settings: 10 µM unless noted
Procedure: Growth inhibition of the SNB-75 human tumor cell line is measured as a screen for anti-cancer activity. Cells are grown in 96 well plates and exposed to the test compound for 48 hours. Compounds are tested at a single concentration, which is 10^-5 M for most compounds. The reported endpoint is percent growth (GI% or GIPRCNT), where numbers from 0 - 100% represent growth inhibition, and numbers from -100% - 0 represent cell death. For example, a value of 40 represents 60% growth inhibition. A value of 0 means no net growth occurred over the course of the experiment. A value of -40 indicates 40% of cells at the beginning of the experiment died by the end of the experiment. A value of -100 means all cells are dead at the end of the experiment.
NCI-60 Human Tumor Cell Lines Screen was performed using the standard one-dose NCI protocol, which is described in more detail at https://dtp.cancer.gov/discovery_development/nci-60/default.htm.
Compounds with GIPRCNT values below 10 were considered active. Activity score was based on GIPRCNT using the following formula: […]
Score is 0 for GIPRCNT values of 100 or above, 50 for GIPRCNT values of 0, and 100 for GIPRCNT values of -100.

Row | SMILES | growth
1 | C=C1CCC2C3(C)COC(c4ccc(SC)cc4)OC3CCC2(C)C1C/C=C1/C(=O)OCC1O (stereo not given) | 73% (inactive)
2 | CCNS(=O)(=O)c1ncnc2nc[nH]c12 | 122% (inactive)
3 | C[C@@H]1CC[C@@H]2[C@@H]1[C@H](OC(=O)/C=C/c1ccccc1)[C@]1(C3CCCCC3)C[C@@H](OC(=O)CO)[C@@]2(C)O1 | 88.4% (inactive)
4 | CCOC(=O)CC(C)=N | 84% (inactive)
5 | CC[C@H](Nc1nc(N)nc(C)c1C#N)c1nc2cccc(NCc3ccc(C(=O)NO)cc3)c2c(=O)n1-c1ccccc1 | 14.3% (inactive)
6 | Nc1nc2c(c3ncccc13)C(c1ccc(Cl)c(Cl)c1)Cc1ncccc1-2 (stereo not given) | 16.4% (inactive)
7 | COC(/C=C/c1ccc([N+](=O)[O-])cc1)OC | 85.9% (inactive)
8 | CC(=O)C1=C(O)C=C2Oc3c(C(=O)/C=C/c4cc(C(F)(F)F)cc(C(F)(F)F)c4)c(O)c(C)c(O)c3[C@]2(C)C1=O | -28.3% (active)
9 | C=CC[N+]1(CCO)CCN=C1CCCCCCCCCCCCC (stereo not given) | -78.3% (active)
10 | O=C(O)c1ccc(=O)[nH]n1 | 98.4% (inactive)
11 | O=C1C2CC=CCC2C(=O)N1CNc1ccc(Cl)cc1 (stereo not given) | 78.2% (inactive)
12 | CNC(=O)c1cc(Oc2ccc3nc(NC(=O)Nc4ccc(N5CCC(N(C)C)CC5)cc4)sc3c2)ccn1 | 86.4% (inactive)
13 | CCc1ccccc1NC(=O)c1sc2nc3c(cc2c1N)C(=O)CCC3 | -15.4% (active)
14 | O=C1C[C@H](N2C(=O)c3ccccc3S2(=O)=O)C2CO[C@@H]1O2 | 91.3% (inactive)
15 | CC/C(=C(\c1ccc(O)cc1)c1ccc(OCCN(C)CCN(C)C(=O)CCCCC(=O)c2c(C)[nH]c(/C=C3\N=C(c4ccc[nH]4)C=C3OC)c2C)cc1)c1ccccc1 | 105% (inactive)
16 | NC1=CC(=O)C(=O)c2ccccc21 | 113% (inactive)
17 | c1ccc(-c2nc(N3CCOCC3)c3c4c(sc3n2)CCCCC4)nc1 | 45.9% (inactive)
18 | CS(=O)(CCCCN=C=S)=NC(=O)c1c(F)c(F)c(F)c(F)c1F (stereo not given) | 97.4% (inactive)
19 | c1ccc(Sc2ncnc3ccccc23)cc1 | 73.2% (inactive)
20 | N#CC1=C(N)Oc2c(ccc3ccccc23)C1c1cccs1 (stereo not given) | 4.67% (active)

Row | SMILES | growth
21 | CN1CCN(Cc2ccc(NC(=O)c3[nH]ncc3Nc3ncnc4[nH]ccc34)cc2)CC1 | -39.1% (active)
22 | COc1ccccc1-c1ccc2c(N)c(C(=O)c3ccc4c(c3)OCO4)sc2n1 | 85.1% (inactive)
23 | COc1cc(OC)c(/C=C/c2cc[n+](C)c3ccccc23)c(OC)c1 | -13.8% (active)
24 | CCN(CC)CC(O)CNc1c2ccc([N+](=O)[O-])cc2nc2cc(OC)c(OC)cc12 (stereo not given) | -94.6% (active)
25 | Nc1cc2ccncc2c2ccccc12 | 116% (inactive)
26 | O=S(=O)(NCCCNc1cc(-c2cn(-c3ccccc3)nc2-c2ccccc2)ccn1)c1ccc(C(F)(F)F)cc1 | 58.6% (inactive)
27 | COc1cnc2c(c1)C(=O)c1c-2n(CCCN2CCNCC2)c(=O)c2cc([N+](=O)[O-])ccc12 | 2.92% (active)
28 | CN(C)CCOc1ccc(-c2nc3ccc(-c4nc5ccc(N6CCN(C)CC6)cc5[nH]4)cc3[nH]2)cc1 | 89.8% (inactive)
29 | Cc1nc2nc(N)nc(N)c2nc1C | 93.2% (inactive)
30 | COc1cccc(NC(=O)c2sc3nc4c(cc3c2N)CN(Cc2ccccc2)CC4)c1 | -19.7% (active)
31 | O=C(COCc1c(-c2ccccc2)no[n+]1[O-])Nc1ccc(C(=O)/C=C/c2ccc3c(c2)OCO3)cc1 | 120% (inactive)
32 | CCCCCCCCCCCCN1CCCC(C)C1 (stereo not given) | 73.4% (inactive)
33 | Cc1cccc(NC(=O)c2sc3nc4c(cc3c2N)C(=O)CCC4)c1 | 4.87% (active)
34 | Cc1sc2nc3[nH]/c(=C\c4ccc(Cl)cc4)c(=O)n3c(=O)c2c1C | 89.6% (inactive)
35 | CCCCCN(CCCCC)CCC[C@@H](C)[C@H]1CC[C@H]2[C@@H]3[C@H](OCCCN)C[C@@H]4C[C@H](OCCCN)CC[C@]4(C)[C@H]3C[C@H](OCCCN)[C@]12C | 70.6% (inactive)
36 | Oc1cc(O)c2c(=S)cc(-c3ccc(Cl)cc3)oc2c1 | 48.3% (inactive)
37 | CNCc1cccc2c1OCCOCCOCCN(C)S(=O)(=O)c1ccc(cc1)-c1cnc(N)c(n1)C(=O)N2 | 33.2% (inactive)
38 | Cc1nn(-c2nc3ccccc3[nH]2)c2c1C(c1ccc3c(c1)OCO3)CC(=O)N2 (stereo not given) | 39.8% (inactive)
39 | Nc1nc(-c2ccc(F)cc2)cc(-c2cnn(-c3ccccc3)n2)n1 | 100% (inactive)
40 | CCOC(=O)/C=C/C(=O)[C@H](CC(C)C)NC(=O)[C@H](Cc1ccccc1)NC(=O)OCc1ccccc1 | 69.2% (inactive)
